Screens (PubChem BioAssay)
In the library only some 1.1% were active in any assay of this set; here they are far more common.
VACV Venus inh: inhibitors of vaccinia virus (Venus reporter) | Vaccinia virus Venus reporter expression, fluorescence | Potency, µM (highest dose often 36.5 µM), without a hit: at the top dose activity change, negative = inhibition, actives largely listed as inhibitors | 0.46% of 330,000 active | AID 720580; calls by dose curve; tested in A549 cells; further: nearly all actives have a fitted effect of over 30% in size
AmpC no deterg: inhibitors of E. coli AmpC beta-lactamase without detergent. P00811. AmpC nitrocefin hydrolysis, absorbance 480 nm, 0.0001% Triton. Potency, µM (series often up to 57.1 µM), inactives show at the highest dose activity change, negative = inhibition, most hits filed as inhibitors. 0.52% of 330,000 active;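 further: plate controls were no compound for no effect and no enzyme for full effect; nearly all actives have a fitted effect of over 20% in size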
Target sequence (P00811 whole entry, looked up): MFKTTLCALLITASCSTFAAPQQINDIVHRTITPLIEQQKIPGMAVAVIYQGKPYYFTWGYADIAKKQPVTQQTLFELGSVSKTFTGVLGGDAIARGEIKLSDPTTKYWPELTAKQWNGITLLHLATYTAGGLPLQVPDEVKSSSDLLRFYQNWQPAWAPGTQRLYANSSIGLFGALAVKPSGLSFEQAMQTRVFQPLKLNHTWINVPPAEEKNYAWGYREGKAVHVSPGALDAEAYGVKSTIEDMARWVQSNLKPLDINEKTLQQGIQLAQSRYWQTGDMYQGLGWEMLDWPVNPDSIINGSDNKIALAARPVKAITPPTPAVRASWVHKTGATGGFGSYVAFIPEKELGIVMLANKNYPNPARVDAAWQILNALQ
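20 mM phosphate pH 7.0 + 0.01% (detergent screen) or 0.0001% Triton X-100; 5.3 nM AmpC reagent; cpd preinc 15 min RT; nitrocefin (800 uM stock) to start; A480 q20 s × 4 min; Activity was normalised to no-enzyme and no-compound control wells.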
VACV mCherry inh: vaccinia inhibition (mCherry reporter). Vaccinia virus mCherry reporter infection, fluorescence. 0.63% of 310,000 active. AID 720579. Potency, µM (series often up to 36.5 µM), for the others: at the top dose activity change, negative = inhibition, most hits filed as inhibitors; calls by dose curve; tested in A549 cells; further: nearly all actives have a fitted effect of over 35% in size
AmpC inh detg: AmpC beta-lactamase inhibition with detergent present. P00811. AmpC hydrolysis of nitrocefin, absorbance 480 nm, 0.01% Triton. Potency, µM (titrated, usually from 114 µM), for the others: at the top dose activity change, negative = inhibition, hits mostly inhibitors. 0.041% of 370,000 active;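 further: 0% = no-compound wells and -100% = no-enzyme wells; nearly all actives have a fitted effect of over 25% in size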
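AmpC (5.3 nM in the dispensed reagent) in 20 mM phosphate pH 7.0 with 0.01% (detergent screen) or 0.0001% Triton X-100 was preincubated with compounds for 15 min at room temperature. Nitrocefin was then added from an 800 uM solution, and hydrolysis was followed at 480 nm.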
Active calls of the source: *; i = inactive; ? = inconclusive; . = no result shown; [ ] = another dose, or the depositor's remark. Unless noted, the call rests on the fitted dose curve; in most records, active means well fitted curve in the direction sought with a large enough effect; inconclusive means small, poorly fitted or top-dose-only effect, or another doubt; inactive means no such curve, though single readings can be large; an effect the other way counts as inactive or inconclusive. Unless noted, on the % scale 0 is the no-effect control and ±100 the full control effect; potency means the concentration at half of the fitted maximal effect.

SMILES	VACV Venus inh	AmpC no deterg	VACV mCherry inh	AmpC inh detg
COc1ccc(CN2CCOc3ccc(CN4CCC(O)(c5cccnc5)CC4)cc3C2)c(C)c1C	-19%	.	-26%	.
CCCCOc1ccc(CC(=O)N(C)O)cc1	-7%	.	-21%	.
CN(CC1COCCO1)C(=O)c1cnn(-c2ncc3c(n2)-c2ccccc2CC3)c1C1CC1 (stereo not drawn)	-28%	.	?	.
COc1ccc(OC)c2c(/C=C/c3ccc(N(C)C)cc3)ccnc12	6%	.	-16%	.
CNC(=O)COC(=O)c1ccc(NC(=O)CC#N)cc1	-10%	-14%	i	1%
COc1cc2nc(N(C)C)c(CNC3CCOC(C)(C)C3)cc2c(OC)c1OC (stereo not drawn)	13%	.	-4%	.
CC1(C(=O)N/N=C/c2ccc([N+](=O)[O-])o2)CC1(Br)Br (stereo not drawn)	6.3µM*	-4%	?	-6%
CCC(=O)n1nc(-c2ccc(Cl)cc2)nc1N	.	-7%	.	2%
Cc1[nH]n(-c2ccccc2)c(=O)c1C=Nc1cccc2cccnc12	?	1%	13µM*	-14%
COc1cccc(/C=N/NC(=O)c2c(-c3ccccc3)noc2C)c1OC	-9%	.	-14%	.
Cc1ccc(C)c(NS(=O)(=O)c2ccc3c(c2)Cc2cc(S(=O)(=O)Nc4cc(C)ccc4C)ccc2-3)c1	?	7.9µM*	?	-9%
C=CC[C@@H](CC(=O)N[C@@H](CO)Cc1ccccc1)C(=O)N[C@@H](COC(=O)[C@@H](CC=C)CC(=O)OC(C)(C)C)Cc1c[nH]c2ccccc12	?	78%	-13%	.
CSc1ncccc1C(=O)NCC1Cc2cc(F)cc(-c3cncnc3)c2O1 (stereo not drawn)	-2%	.	-12%	.
CCCc1cc(=O)oc2cc(OCC(=O)NCc3cccs3)ccc12	.	-37%	.	-7%
CCOCc1cc(CN2CCN(c3ccccc3OC)CC2)c(O)c2ncccc12	-28%	.	13µM*	19%
O=C(Nc1ccc(F)cc1)C1C2CCC3C(CCC21)C3(Cl)Cl (stereo not drawn)	-13%[7.34 µM]	14µM*	4%[7.34 µM]	3%
O=C(c1ccc2c(c1)OCCO2)N1CCN(c2nc(-c3cccs3)nc3ccccc23)CC1	-18%	.	-6%	.
COc1cccc(CNC(=O)c2c(OC)cc(=O)n3c2CCN(C(=O)C2CC=CCC2)CC3)c1 (stereo not drawn)	-10%	.	-16%	.
Clc1ccc(/C=C/c2ccncc2)cc1Cl	?	.	4.5µM*	.
O=C(Cc1ccc([N+](=O)[O-])cc1)N/N=C/c1ccc([N+](=O)[O-])o1	11µM*	-46%	10µM*	-7%
COc1cc(CNc2ccc(O)cc2)cc(Br)c1OCc1ccccc1F	-1%	-24%	-2%	-4%
C#CCOCCOCCOCCNc1nc(N2CCN(C(=O)CCCCCCCCCCNC(=O)[C@H](CCCCN)n3cc(CCO)nn3)CC2)nc(N2CCN(C(=O)CCCCCCCCCCNC(=O)[C@H](CCCN=C(N)N)n3cc(C[C@@H](C)CC)nn3)CC2)n1	10µM*	310%	?	7%
Nc1ncnc2c1ncn2[C@@H]1O[C@H](CO)[C@@H](O)[C@H]1O	0%	-1%	-12%	-4%
CCOC(=O)N1C(=O)[C@@](c2ccc(Cl)cc2)(C(C)C)N1C(=O)OCC	13µM*	43%	?	-1%
CN(C)c1ccc(/C=C2\C=Cc3ccccc32)cc1[N+](=O)[O-]	-7%	.	i	.
SMILES	VACV Venus inh	AmpC no deterg	VACV mCherry inh	AmpC inh detg
COc1cc(OC)c(CN2CCOc3ccc(CN4CCC(O)CC4)cc3C2)c(OC)c1	-4%	.	-17%	.
CCn1c(=NC(=O)c2cccc(N3C(=O)CCC3=O)c2)sc2c(OC)ccc(OC)c21	-2%	-8%	-17%	5%
CCCCC(=O)NC(c1ccc(N(C)C)cc1)c1ccc2cccnc2c1O (stereo not drawn)	-27%	2%	1.3µM*	-13%
C#CCOCCOCCOCCNc1nc(N2CCN(C(=O)CCCCCCCCCCNC(=O)[C@H]([C@@H](C)CC)n3cc(CCCCN=C(N)N)nn3)CC2)nc(N2CCN(C(=O)CCCCCCCCCCNC(=O)[C@H](CCCCN)n3cc(C[C@@H](C)CC)nn3)CC2)n1	.	289%	.	-2%
Cc1cc(SCC(=O)c2ccc(O)c(O)c2)n2nc(C)c(-c3ccccc3)c2n1	-29%	6.3µM*	11µM*	4%
O=C(CCNS(=O)(=O)c1ccc(Cl)cc1)N1CCC2(O)CCCCC2C1 (stereo not drawn)	-15%	15%	.	40µM*
O=C1N(c2ccccc2)C[C@@H]2C[C@@H](c3cc4ccccc4o3)N3CCC[C@@]123	?	-37%	0.89µM*	2%
Cc1cc(C)c(S(=O)(=O)NCCn2ccc3ccccc32)c(C)c1	-18%	40µM*	-7%	?
CCN(CC)c1ccc(C(=O)n2cnc3ccccc32)cc1	?	13%	14µM*	-16%
C[C@H]1CN=C(N(C)C)N1CC1CCC(C(C)(C)C)CC1 (stereo partly drawn)	?	28%	7.9µM*	?
CC1O[C@@H](OC2CC[C@@]3(C=O)C4CC[C@]5(C)C(C6=CC(=O)OC6)CC[C@@]5(O)C4CC[C@]3(O)C2)C(O)C(O)C1O (stereo partly drawn)	0.045µM*	.	25µM*	.
CCN1CCCC1CNC(=O)c1cnn(-c2nccc(-c3ccccc3OC)n2)c1-c1ccco1 (stereo not drawn)	0%	.	-14%	.
Cc1ccc2nc(NC(=O)c3ccccn3)sc2c1	?	-6%	22µM*	-2%
COC(=O)C1=C(C(=O)OC)[C@@H]2N(Cc3ccccc3)c3ccccc3[C@@]23C[C@@H](C(=O)OC)N(C(=O)c2ccc(Br)cc2)C3=N1	10µM*	112%	?	-8%
COc1ccc2sc(N(CCCN(C)C)C(=O)c3ccc(S(=O)(=O)N4CCc5ccccc5C4)cc3)nc2c1	11µM*	240%	?	0%
Cc1ccccc1NN1C(=O)C=CC1=O	1%	0.14µM*	.	1%
Cc1cc2c(c(-c3nc4ccccc4s3)c1)OC(CNC(=O)CCc1cccnc1)C2 (stereo not drawn)	14%	.	-8%	.
COc1ccc(COC(=O)C2=C(C)NC(=O)NC2c2ccc(O)c(OC)c2)cc1 (stereo not drawn)	-17%	-16%	i	?
CCOC(=O)N1C2=NC(C(=O)OC)=C(C(=O)OC)[C@@H]3N(C)c4ccc(OC)cc4[C@]23C[C@H]1C(=O)OC	-27%	.	i	.
Cc1ccc(S(=O)(=O)ON2C(=O)c3cccc4cccc(c34)C2=O)cc1	.	-15%	.	?
O=C(CCCSc1ccccc1)Nc1nc(-c2ccco2)c(-c2ccco2)s1	-8%	28µM*	i	-5%
COc1ccccc1-c1ccnc(-n2ncc(C(=O)N(C)C(C)c3ccon3)c2C2CC2)n1 (stereo not drawn)	2%	.	-10%	.
Cc1ccc2c(c1)CN(CCNC(=O)c1ccc3nc(C)[nH]c3c1)CC(C)O2 (stereo not drawn)	-1%	.	-11%	.
COc1ccc(N2C(=O)CCSC23C(=O)N(Cc2ccc(F)cc2)c2ccccc23)cc1 (stereo not drawn)	?	.	11µM*	-2%
COc1ccc(-c2cn3c(C)c(C(=O)N4CCN(c5ccccc5F)CC4)sc3n2)cc1	-10%	17%	15%	-6%
COc1ccc(/C=N/NC(N)=S)cc1	5.6µM*	-22%	6.3µM*	0%
Cc1snc(S(=O)(=O)/C(C#N)=N/Nc2cccc(C(F)(F)F)c2)c1C#N	?	-32%	11µM*	2%
